Only some compounds are listed: those with a hit (about 6.5% of all), similar ones and a draw of the others.
HepG2 viability: HepG2 cytotoxicity, counter-screen for TGF-b inhibitors | Potency, µM (highest dose often 46.1 µM), for the others: at the top dose activity change, negative = cytotoxicity, actives largely listed as cytotoxic | HepG2 CAGA-GFP viability, ATP luminescence, 18 h | actives 0.76% (n = 410,000) | AID 588856; further: potency means the concentration at half of the fitted maximal effect
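CellTiter-Glo luminescence gave cytotoxicity after 18 hours at 37 degrees C. The cells were HepG2 CAGA-GFP in 1% FBS DMEM, stimulated with 500 pg/mL TGF-beta after compound addition. %Activity was normalised to no-cell wells (complete cell-killing) and DMSO (no toxicity), and curves were fitted and classified.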
IL-1B inflam inh: inhibitors of inflammasome signaling (IL-1 beta secretion). activity change, % at 57.5 µM. actives 4.7% (n = 360,000). THP-1 LPS/ATP IL-1B secretion, AlphaLISA, 16 h; active compounds read low; in the data active means activity change below about -50%; inconclusive means mostly about -30% to -49%; further: on the % scale 0 is the no-effect control and ±100 the full control effect
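Secreted IL-1B measured by AlphaLISA bead assay after 16 h compound exposure of THP-1 cells; compounds (final up to 57.5 uM) added 1 h before LPS (250 ng/mL) and ATP (1.25 mM) stimulation; lower signal means less secretion.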
HT1080NT lethal: kills 2HG-producing HT-1080-NT fibrosarcoma cells | HT-1080-NT fibrosarcoma viability, CellTiter-Glo ATP luminescence, 48 h | Potency, µM (top dose mostly 46.1 µM), without a hit: at the top dose activity, negative = less viability, hits mostly cytotoxic | AID 686970 | actives 1.6% (n = 360,000);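 further: NT is the 2HG producing partner of a matched IDH1 knockdown line; potency means the concentration at half of the fitted maximal effect; 0% = DMSO-treated cells and -100% = media-only wells without cells; nearly all actives have a fitted effect of over 55% in size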
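Toxicity toward the 2HG-producing NT line was scored as %Activity, normalised to DMSO and no-cell wells, from CellTiter-Glo luminescence after 48 hours' treatment.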
Giardia killer: kills Giardia lamblia | Giardia lamblia trophozoite viability | activity change, % at 7.66 µM, hits read low | actives 0.15% (n = 340,000) | AID 540267; in the data active means activity change below about -80%; inconclusive means between about -30% and that limit;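 further: parasites exposed to compound for two days anaerobically before the ATP read; on the % scale 0 is the no-effect control and ±100 the full control effect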
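Trophozoite viability was measured as ATP-dependent luminescence, read 15-30 min after reagent addition. Before that, parasites at 100 cells/well were exposed to compounds for 48 h, anaerobically, at 37 deg C.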
TGFb SMAD3 inh: TGF-b pathway inhibition. Potency, µM (highest dose often 46.1 µM), without a hit: top-dose activity, negative = inhibition, hits mostly inhibitors. HepG2 CAGA-GFP TGF-b/SMAD3 reporter, GFP fluorescence, 18 h; TGF-beta stimulated, 500 pg/mL final. AID 588855. actives 1.2% (n = 410,000); further: potency means the concentration at half of the fitted maximal effect; on the % scale 0 is the no-effect control and ±100 the full control effect; nearly all actives have a fitted effect of over 65% in size
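Per well, imaged GFP fluorescence of HEPG2 CAGA-GFP cells gives the signal; cells get compound, then TGF-beta (500 pg/mL final), 18 h at 37 degrees C; %Activity versus -TGF-beta and +DMSO controls.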
HT1080 IDH1KD tx: HT-1080 IDH1 knockdown cell toxicity (counter line). AID 686971. actives 2% (n = 360,000). HT-1080 IDH1 knockdown viability, ATP luminescence, 48 h. Potency, µM (doses to about 46.1 µM), for the others: at the top dose activity, negative = toxicity, hits mostly cytotoxic;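 further: potency means the concentration at half of the fitted maximal effect; 0% = DMSO wells and -100% = cell-free medium wells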
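Using the IDH1-knockdown HT-1080 line run in the same batch and compound series as the NT line, viability after 48 h at 37 °C was determined by CellTiter-Glo luminescence and expressed as % activity.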
* marks the source's active call; other numbers are inactive results; [ ] = dose if it differs, or a comment. Unless noted, the call rests on the fitted dose curve; in most records, active means well fitted curve in the direction sought with a large enough effect; inconclusive means small, poorly fitted or top-dose-only effect, or another doubt; inactive means no such curve, though single readings can be large; an effect the other way counts as inactive or inconclusive.

Results for CC(/C=N/NC(=O)c1cc(-c2ccc(C)o2)[nH]n1)=C\c1ccccc1 ?
HepG2 viability: -37%; IL-1B inflam inh: -4; HT1080NT lethal: -13%; Giardia killer: inconclusive; TGFb SMAD3 inh: -25%; HT1080 IDH1KD tx: -5%

How did O=C(Nc1cc(S(=O)(=O)N2CCOCC2)ccc1N1CCOCC1)c1ccc([N+](=O)[O-])s1 do in these assays?
HepG2 viability: -4%; IL-1B inflam inh: inconclusive; HT1080NT lethal: -13%[9.24 µM]; Giardia killer: -89*; TGFb SMAD3 inh: inconclusive; HT1080 IDH1KD tx: 5%

What do the screens show for `Clc1ss/c(=N\c2ccccn2)c1Cl`?
HepG2 viability: -8%; IL-1B inflam inh: -91*; HT1080NT lethal: 8%; Giardia killer: -14; TGFb SMAD3 inh: 0%; HT1080 IDH1KD tx: 11%

What do the screens show for `O=C(/C=C/c1ccccc1O)c1ccco1`?
HepG2 viability: -57%; IL-1B inflam inh: -14; HT1080NT lethal: inconclusive; Giardia killer: -4; TGFb SMAD3 inh: inconclusive; HT1080 IDH1KD tx: inconclusive

How did C/C(=N\NC(=O)C(c1ccccc1)c1ccccc1)c1ccc(O)cc1 do in these assays?
HepG2 viability: -9%; IL-1B inflam inh: -2; HT1080NT lethal: -4%; Giardia killer: 30; TGFb SMAD3 inh: -7%; HT1080 IDH1KD tx: -4%

What do the screens show for `Cc1ccccc1NC(=O)Nc1nc(C(N)Cc2ccccc2)cs1` (configuration not stated)?
HepG2 viability: -89%; IL-1B inflam inh: -56*; HT1080NT lethal: 23µM*; TGFb SMAD3 inh: inconclusive; HT1080 IDH1KD tx: inconclusive

What do the screens show for `O=C(O)CCc1ccc(-c2ccc(Br)cc2)o1`?
HepG2 viability: -62%; IL-1B inflam inh: -65*; HT1080NT lethal: -2%; Giardia killer: -22; TGFb SMAD3 inh: 0%; HT1080 IDH1KD tx: 0%

How did Cc1ccc2nc(N(CCCN(C)C)C(=O)c3ccc(S(=O)(=O)N(C)C)cc3)sc2c1 do in these assays?
HepG2 viability: 3%; IL-1B inflam inh: -6; HT1080NT lethal: 8%; Giardia killer: -3; TGFb SMAD3 inh: 1%; HT1080 IDH1KD tx: 15%

What do the screens show for `CCn1c(=O)c(C(=O)NCCc2ccccc2)c(O)c2ccccc21`?
HepG2 viability: -3%; IL-1B inflam inh: 33; HT1080NT lethal: -15%; Giardia killer: 19; TGFb SMAD3 inh: -13%; HT1080 IDH1KD tx: -26%

How did O=C(Cn1c2[n+](c3ccc(C(F)(F)F)cc31)CCCCC2)Nc1ccc(Br)cc1 do in these assays?
HepG2 viability: -2%; IL-1B inflam inh: 0; HT1080NT lethal: 2%; Giardia killer: 14; TGFb SMAD3 inh: -9%; HT1080 IDH1KD tx: 9%

What do the screens show for `O=C(Cc1ccc(Cl)cc1)NCCc1ccc(F)cc1`?
HepG2 viability: -8%; IL-1B inflam inh: -4; HT1080NT lethal: 0%; Giardia killer: -8; TGFb SMAD3 inh: -24%; HT1080 IDH1KD tx: -1%

Results for CC(C)CCCCCCNC(=S)Nc1ccc(S(=O)(=O)N2CCOCC2)cc1 ?
HepG2 viability: -65%; IL-1B inflam inh: -82*; HT1080NT lethal: inconclusive; Giardia killer: 7; TGFb SMAD3 inh: 20µM*; HT1080 IDH1KD tx: inconclusive

Results for Clc1ccccc1-c1nn2c(-c3ccncc3)nnc2s1 ?
HepG2 viability: -18%; IL-1B inflam inh: -67*; HT1080NT lethal: -1%; Giardia killer: -3; TGFb SMAD3 inh: -1%; HT1080 IDH1KD tx: -28%

What do the screens show for `COc1cc(C(=O)Nc2ccccc2N2CCN(S(C)(=O)=O)CC2)cc(OC)c1OC`?
HepG2 viability: 3%; IL-1B inflam inh: -19; HT1080NT lethal: -6%; Giardia killer: -2; TGFb SMAD3 inh: 22%; HT1080 IDH1KD tx: -1%

How did COC(=O)c1cc(NS(=O)(=O)c2ccc(NC(C)=O)cc2)ccc1Cl do in these assays?
HepG2 viability: 23%; IL-1B inflam inh: -74*; HT1080NT lethal: -24%; Giardia killer: 12; TGFb SMAD3 inh: 16%; HT1080 IDH1KD tx: -9%
